High-throughput results from PubChem.
An excerpt weighted towards active compounds, which were near 2.8% of everything screened.
Wnt bcat act = Wnt/beta-catenin pathway activation; 1.2% of 300,000 active; Wnt/beta-catenin reporter cell assay, activator, plate reader; activation, % at 9.35 µM; in the data active = activation above about 30%, passing the limit was not always enough; inconclusive = no clear call, values can overlap the other calls
esBAF inh = blocks esBAF chromatin remodeling in mouse ES cells; Bmi1-luciferase knock-in reporter, 24 h; 100% = twice the neutral-well signal; reporter increase, % at 12.5 µM; 2% of 350,000 active; in the data active = activation above about 40%; inconclusive = no clear call, values can overlap the other calls;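 also: a rise in the Bmi1 reporter signal indicates esBAF inhibition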
MITF act = increases MITF-driven TRPM1 promoter luciferase signal. activation, % at 12.5 µM. SK-MEL-5 TRPM1-promoter luciferase, 24 h; % of positive control, neutral wells = 0. 0.75% of 300,000 active;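 active = mean activation of at least 80% with every replicate also reaching 80%; inconclusive = mean reaches 80% but some replicate falls short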
FXN GAA850 act = frataxin GAA850 promoter activation. activation, % at 6 µM. AID 540364. 0.56% of 360,000 active. HEK293 lucGAA850 FXN promoter luciferase reporter, 24 h; percent of 10 µM SAHA response;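 active = activation above the average of all compounds screened plus 3 SD, cutoff fixed separately per campaign, cut at about 7.5% in these data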
Numbers stand for hits; 0 = inactive; ? = inconclusive; - = not tested or not shown.

SMILES | Wnt bcat act | esBAF inh | MITF act | FXN GAA850 act
COc1ccc(CNC(=O)C[C@H]2CC[C@@H](NS(=O)(=O)c3cccc(OC)c3)[C@@H](CO)O2)cc1 | - | 0 | - | -
Cc1cc(C)c(C#N)c(SCC(=O)Nc2ccc3c(c2)OCO3)n1 | 42.3 | 0 | 0 | 0
COC(=O)C1=C(C)N(C)C(=O)NC1c1cc(Cl)cc(Cl)c1OC (centres undefined) | - | 0 | 0 | 0
COc1ccc(C(=O)/C(=C/N(C)C)S(=O)(=O)c2ccccc2)cc1 | 0 | - | 94 | 0
COCCNc1oc(/C=C/c2ccccc2)nc1C#N | 45.6 | - | 102.8 | 0
O=C1C(=Cc2cccs2)CCc2ccccc21 | 48 | - | - | -
COc1ccc(NC(=O)N2C[C@H](O)COC[C@H]3O[C@H](CC(=O)NCc4ccccc4OC)CC[C@@H]32)cc1 | - | 0 | - | -
C/C(=N\Nc1nc(C)cc(-c2ccccc2)n1)c1ccccc1 | 0 | 62.7 | - | 0
CNC[C@H]1OCCCC[C@@H](C)Oc2ccc(NS(=O)(=O)c3cccs3)cc2C(=O)N([C@@H](C)CO)C[C@H]1C | - | 0 | - | -
O=C(C=Cc1ccccc1O)c1ccccc1O | 0 | 63 | 0 | 0
COc1ccc(-n2ncc3c(Nc4cccc(C)c4)ncnc32)cc1 | 0 | 0 | 120.2 | 0
O=C(Nc1cccc(O)c1)c1cccc(C(=O)Nc2cccc(O)c2)c1 | 0 | 0 | - | 0
O=C(COc1ccccc1)c1ccccc1 | 0 | 46 | 0 | 0
Cc1ccc(-c2nnc(-c3cc(C)on3)o2)cc1 | 49.1 | 0 | 0 | 0
O=c1c2ccccc2nc(N/N=C/c2ccc(O)cc2)n1O | - | 46.8 | 0 | 0
NS(=O)(=O)c1ccc(NCC2COc3ccccc3O2)c([N+](=O)[O-])c1 (centres undefined) | 0 | - | 0 | 0
CCc1ccc(NC(=O)C2CCCCC2C(=O)O)cc1 (centres undefined) | 0 | - | 0 | 0
COCc1nnc(NC(=O)c2ccco2)s1 | - | 45.0 | - | 0
C[C@@H]1CCCCO[C@@H](CN(C)C(=O)Cc2ccccc2)[C@H](C)CN([C@H](C)CO)C(=O)c2cc(NS(=O)(=O)c3cn(C)cn3)ccc2O1 | - | 0 | - | -
C[C@@H]1CCCCO[C@@H](CN(C)S(=O)(=O)c2cn(C)cn2)[C@@H](C)CN([C@@H](C)CO)C(=O)c2cc(NC(=O)Nc3ccc4c(c3)OCO4)ccc2O1 | - | 58.2 | - | -
O=C(N[C@H]1CC[C@@H](CCn2cc(C3(O)CCCC3)nn2)O[C@@H]1CO)C1CCC1 | - | 0 | - | -
COc1ccccc1NC(=O)COc1ccccc1C(=O)c1cnn(-c2ccccc2)c1 | 50 | - | 0 | 0
N/C(=N\NC(=O)Nc1ccccc1)c1ccccn1 | 36 | - | - | 0
COc1ccc(/C=C/c2nc3ccccc3n2Cc2ccc(OC)c(OC)c2)cc1 | 0 | ? | 107.9 | 0
CCCNC(=O)C[C@H]1CC[C@@H]2[C@H](COC[C@H](O)CN2C(=O)CC)O1 | - | 0 | - | -
SMILES | Wnt bcat act | esBAF inh | MITF act | FXN GAA850 act
C[C@H]1CN([C@@H](C)CO)S(=O)(=O)c2ccc(-c3ccncc3)cc2O[C@@H]1CN(C)Cc1cccnc1 | - | 0 | - | -
Cc1cc2c(cc1C)C(=O)CCC2 | 0 | 0 | - | 0
COc1ccc(S(=O)(=O)Nc2ccc3c(c2)CC(=O)N([C@H](C)CO)C[C@@H](C)[C@H](CN(C)Cc2ccncc2)O3)cc1 | - | 0 | - | -
O=C(/C=C/c1ccc2c(c1)OCO2)Nc1nc2ccc(F)cc2s1 | 34 | 56 | 87 | 0
O=C(C[C@H]1CC[C@@H]2[C@H](COC[C@H](O)CN2CC2CCCCC2)O1)NCc1ccc(F)cc1 | - | 0 | - | -
COc1cccc(Nc2ncnc3ccccc23)c1 | - | 58 | ? | 0
Cc1nn(CCOc2ccccc2)c(=O)n1-c1c(F)cccc1F | 59.6 | ? | - | 0
CC(=O)Nc1ccc(CC(=O)Nc2ccc3c(c2)OC2(CCCC2)O3)cc1 | 0 | 46.2 | - | 0
COC(=O)c1sc(NC(=O)C(C)c2ccccc2)nc1C (centres undefined) | - | 0 | 0 | 0
CNC[C@@H]1Oc2cc(C#CCC(C)C)ccc2S(=O)(=O)N([C@H](C)CO)C[C@H]1C | - | 0 | - | -
O=c1c2c3c(sc2nc2n1CCCC2)CCCC3 | - | 47.5 | 0 | 0
COc1ccc(Nc2ncnc3c2c(C)c(C)n3CCO)cc1 | 41 | 0 | 0 | 0
CN(C)C(=O)C[C@@H]1C[C@H]2c3cc(NS(C)(=O)=O)ccc3O[C@H]2[C@@H](CO)O1 | - | 0 | - | -
C/C(=N\NC(=O)c1cc(Br)ccc1O)c1cccs1 | ? | 0 | 81 | 0
CNC[C@H]1OCCCC[C@@H](C)Oc2ccc(NC(=O)Nc3cccc4ccccc34)cc2C(=O)N([C@H](C)CO)C[C@@H]1C | - | 0 | - | -
COCCN(Cc1nc(-c2ccc(-c3ccccc3)cc2)oc1C)C(C)C | 0 | 65 | 0 | 0
Cc1ccc(N2C(=O)SC(N(CC(=O)O)c3cccc(C)c3)C2=O)cc1 (centres undefined) | 41 | 0 | 0 | 0
CN1C[C@H]2[C@@H](c3ccccc31)[C@@H](CO)N2C(=O)Nc1ccc(F)cc1 | - | 0 | - | -
CC1C/C(=C/c2cccs2)C(=O)/C(=C/c2cccs2)C1 (centres undefined) | 0 | - | 0 | 0
c1ccc(-c2cc3cc4c(cc3cn2)OCO4)cc1 | 63.3 | 0 | 0 | 0
CCOC(=O)/C=C/c1ccc2oc3ccccc3c(=O)c2c1 | 0 | 48.6 | 97.2 | 0
Cn1c2ccccc2c(=O)c2c(=O)n(-c3ccc(F)cc3)c(-c3cccs3)nc21 | 51.4 | - | 0 | 0
C[C@@H]1CN([C@H](C)CO)C(=O)c2cc(NC(=O)Nc3ccc(F)cc3)ccc2O[C@@H](C)CCCCO[C@H]1CN(C)Cc1ccncc1 | - | 0 | - | -
CN(C)/C=C/C(=O)c1ccc(-n2cccc2)cc1 | 53.7 | - | 0 | 0
Cc1cc(N2CCN(C(=O)c3ccco3)CC2)n2ncnc2n1 | 0 | - | 0 | 0
SMILES | Wnt bcat act | esBAF inh | MITF act | FXN GAA850 act
COc1ccc(-c2cnc3c(c2)C(=O)N([C@@H](C)CO)C[C@H](C)[C@@H](CN(C)C(=O)CN(C)C)O3)cc1 | - | 0 | - | -
C[C@H]1CN([C@@H](C)CO)C(=O)CCCn2cc(nn2)CO[C@@H]1CN(C)Cc1ccncc1 | - | 0 | - | -
CCOC(=O)C1(C)C=C(Nc2ccc(OC)cc2)C(=O)N1c1ccc(OC)cc1 (centres undefined) | - | - | 0 | 0
Fc1ccc2nc(N3CCCC3)sc2c1 | 0 | ? | 156.0 | 0
Cc1ccc(S(=O)(=O)/N=C(/NC(=S)Nc2cccc(C)c2)c2ccccc2)cc1 | - | - | 0 | 0
COC(=O)CSC(C(=O)Nc1ccc(C)c(C)c1)c1ccccc1 (centres undefined) | 34.8 | 0 | 0 | 0
O=[N+]([O-])c1ccc(NCc2ccc(Cl)cc2)nc1 | 0 | - | - | 0
C[C@H](CO)N1C[C@H](C)[C@@H](CN(C)Cc2ccc(-c3ccccc3)cc2)Oc2ccc(NC(=O)NC3CCCCC3)cc2C1=O | - | 0 | - | -
O=C(Nc1nccs1)c1ccc(Br)cc1 | 0 | 43 | ? | 0
O=C(c1cccs1)N1CCN=C1SCc1ccc(F)cc1 | 37 | - | 0 | 0
C/C=C/c1ccc([C@@H]2[C@H](CO)N[C@H]2CN(CC)C(=O)CN2CCOCC2)cc1 | - | 0 | - | -
CC(C)C(=O)Nc1ccc(C(=O)c2ccccc2)cc1 | 0 | 66.7 | 0 | 0
CC(C)(C)NC(=O)c1ccc(COc2ccccc2Br)o1 | - | 0 | 0 | 0
O=C(NC1CCCCC1)c1ccc([N+](=O)[O-])cc1 | 0 | 74 | 0 | 0
Cn1nc(C(F)(F)F)cc1-c1ccc(S(N)(=O)=O)s1 | 0 | 51.6 | 0 | 0
O=C(C[C@H]1CC[C@@H](NC(=O)c2ccncc2)[C@H](CO)O1)NCC1CCCCC1 | - | 0 | - | -
CCOC(=O)CSc1nc2cc(OCC)ccc2cc1C#N | - | 62 | - | 0
